SMILES strings stand for the structures. About 11,000 (3.8%) of roughly 290,000 compounds were called active. For the sample, actives were picked, then their nearest neighbours and some compounds at random. Values without a mark were called inactive.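 Rule for the calls: active = mean replicate inhibition above about 79%, with every replicate also reaching it (limit read from the data); inconclusive = only one of the two criteria met; inactive = mean below limit and not every replicate reaching it.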

In the assay the target is FAD-linked sulfhydryl oxidase ALR (Homo sapiens) (UniProt P55789). Kind of assay: inhibitors of human ALR sulfhydryl oxidase, primary screen, biochemical, H2O2 detection, HRP-luminol luminescence, single point (AID 485317). As to conditions: purified ALR, DTT oxidation, hits give high values, concentration not given here.
Chain of FAD-linked sulfhydryl oxidase ALR (Homo sapiens) (P55789 whole entry, looked up): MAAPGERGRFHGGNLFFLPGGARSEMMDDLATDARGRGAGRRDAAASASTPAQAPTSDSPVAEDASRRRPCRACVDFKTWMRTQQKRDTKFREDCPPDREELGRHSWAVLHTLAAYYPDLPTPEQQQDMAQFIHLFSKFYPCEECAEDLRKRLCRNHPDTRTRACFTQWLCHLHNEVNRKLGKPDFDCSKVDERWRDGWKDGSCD
With `O=C(Cc1ccc(Br)cc1)NCCc1ccccc1`, the inhibition (as a rule, the change of the read-out against control, counted positive when it falls) is -8.61%.

Take `Cc1cccc(N=C2SC(C)CN2C(=O)CN2C(=O)NC3(CCCC3)C2=O)c1` (centres undefined): the inhibition is 2.77%.

With `CC(Oc1ccc(F)cc1)C(=O)Nc1cc(S(=O)(=O)N2CCOCC2)ccc1N1CCN(C)CC1` (centres undefined), the inhibition is 24.9%.

`COc1cc(NC(=O)COC(=O)c2cc(S(=O)(=O)N3CCOCC3)ccc2F)cc(OC)c1`: the inhibition is -2.6%.

`O=C(NCC(c1cccs1)N1CCOCC1)c1cc(Cl)ccc1[N+](=O)[O-]` (centres undefined): the inhibition is -35.8%.

For the molecule `COc1ccc(-c2c(C#Cc3ccccc3)c3ccccc3n2C)cc1`, the inhibition is -4.24%.

As to `Cc1ccc(Nc2nnc(SC(C)C(=O)NC3CC3)s2)cc1` (centres undefined), the inhibition is 7.72%.

Consider `O=C(CCCN1C(=O)/C(=C\c2ccccc2)SC1=S)Nc1ccccc1O`, for which the inhibition is 1.84%.

Turning to `CC1O[C@H](OC2C(COC3OC(CO)C(O)[C@H](O)C3O)OC(OC3CC[C@]4(C)C(CC[C@@]5(C)[C@@H]4C=C[C@]46OC[C@@]7(CCC(C)(C)C[C@H]74)C(O)C[C@@]56C)C3(C)C)C(O)C2O)C(O)C(O)C1O` (some centres undefined), the inhibition was -3.57%.

Turning to `CC1(C)OC(=O)C(=CSc2ccc(C(C)(C)C)cc2)C(=O)O1`, the inhibition is 97.7% (active).

Take `COc1ccc(S(=O)(=O)N2CCN(c3cnccn3)CC2)cc1`: the inhibition is -0.305%.

Take `COc1ccccc1C(c1nnnn1CC1CCCO1)N1CCN(c2ccccc2)CC1` (centres undefined): the inhibition was 90.9% (active).

On to `Cn1cc(Cl)c(C(=O)NNC(=S)Nc2cccc(Cl)c2)n1`, for which the inhibition was 89.2% (active).

On to `Cc1ccccc1CSCC(=O)NC(=O)NC(C)(C)C`, for which the inhibition was -23.2%.

As for `O=C1/C(=C\c2cccnc2)CN(Cc2ccccc2)C/C1=C\c1cccnc1`, the inhibition is 96.1% (active).

Take `Cc1ccc(NS(=O)(=O)c2ccc(C(C)C)cc2)cc1S(=O)(=O)N1CCOCC1`: the inhibition was 4.5%.

For `Oc1ccc(/C=N/Nc2nc(-c3ccccc3F)nc3ccccc23)c(O)c1`, the inhibition was 6.31%.

On to `CCCN1CCN(CCCNC(=O)CN2C(=O)COc3ccccc32)CC1`, for which the inhibition was -3.58%.

Take `O=C(Nc1ccccc1Cl)/C(Cl)=C(\Cl)S(=O)c1ccccc1` (centres undefined): the inhibition is 97.6% (active).

On to `COc1cc(N)c(Cl)cc1C(=O)OCC(=O)c1ccc2c(c1)NC(=O)CO2`, for which the inhibition is 1.9%.

Regarding `O=C(c1cc(-c2ccc(F)cc2)on1)N1CCN(c2ccc(F)cc2)CC1`, the inhibition was 1.89%.

`O=C(Nc1ccccc1N1CCCC1)c1ccc(F)c(S(=O)(=O)N2CCOCC2)c1`: the inhibition is 43.8%.

In the case of `COc1ccc(S(=O)(=O)Nc2ccc3cn[nH]c3c2)cc1[N+](=O)[O-]`, the inhibition was -7.76%.

For the molecule `Cc1ccsc1C(=O)NC1CCCCC1C` (centres undefined), the inhibition is -1.25%.

Values taken from PubChem BioAssay AID485317 (Broad Institute, 2010).
